# Assay outcomes deposited in PubChem by National Center for Advancing Translational Sciences (NCATS).
# APE1 inh = qHTS Assay for Inhibitors of the Human Apurinic/apyrimidinic Endonuclease 1 (APE1); Potency, µM (highest dose often 65.8 µM), for inactives: at the highest dose activity change, negative = inhibition, most hits filed as inhibitors; recombinant APE1, TAMRA/BHQ-2 abasic DNA cleavage fluorescence; 350,000 compounds, 0.35% hits; AID 2517, 2012;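 further: potency means the concentration at half of the fitted maximal effect; plate controls were vehicle for no effect and reference inhibitor for full effect; nearly all actives have a fitted effect of over 55% in size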
#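 APE1 at 0.75 nM preincubated 15 min at room temperature with compound. Reaction then started with 50 nM double-stranded THF-abasic substrate labelled with TAMRA/BHQ-2, and 525/598 nm fluorescence read kinetically. Activity taken as third-minus-first read difference, normalized to DMSO and NSC13755 controls.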
# BLM helicase inh = qHTS Assay for Inhibitors of Bloom's syndrome helicase (BLM) | RecQ-like DNA helicase BLM (Homo sapiens), P54132 | Potency, µM (top dose mostly 56.1 µM), for inactives: top-dose activity change, negative = inhibition, hits mostly inhibitors | AID 2528, 2010 | 350,000 compounds, 0.2% hits | recombinant BLM DNA unwinding, fluorescence dequenching;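 further: potency means the concentration at half of the fitted maximal effect; plate controls were vehicle for no effect and no enzyme for full effect; nearly all actives have a fitted effect of over 35% in size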
# WRN helicase inh = qHTS for Inhibitors of WRN Helicase; Bifunctional 3'-5' exonuclease/ATP-dependent helicase WRN (Homo sapiens), Q14191; WRN helicase unwinding, fluorescent forked duplex, kinetic; 360,000 compounds, 0.46% hits; Potency, µM (top dose mostly 114 µM), inactives show at the top dose activity change, negative = inhibition, most hits filed as inhibitors; further: potency means the concentration at half of the fitted maximal effect; nearly all actives have a fitted effect of over 55% in size
#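 Enzyme (20 nM final) and test compound sit together 15 min at room temperature before substrate addition. Substrate is a single-forked duplex oligonucleotide (100 nM) labelled with fluorophore and quencher, with 2 mM ATP; helicase unwinding raises red fluorescence, read kinetically.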
# PI5P4K alpha inh = qHTS for Inhibitors of phosphatidylinositol 5-phosphate 4-kinase (PI5P4K); PI5P4Kalpha enzyme, ADP-Glo luminescence, 60 min; stronger effect = lower value; max response, %; 330,000 compounds, 1.2% hits; AID 652105, 2013; active means max response of -50% or lower; inconclusive means between -30% and -50%; inactive means -30% or higher; further: value at the top dose of about 77 µM
# Target sequence (P48426 whole entry, looked up): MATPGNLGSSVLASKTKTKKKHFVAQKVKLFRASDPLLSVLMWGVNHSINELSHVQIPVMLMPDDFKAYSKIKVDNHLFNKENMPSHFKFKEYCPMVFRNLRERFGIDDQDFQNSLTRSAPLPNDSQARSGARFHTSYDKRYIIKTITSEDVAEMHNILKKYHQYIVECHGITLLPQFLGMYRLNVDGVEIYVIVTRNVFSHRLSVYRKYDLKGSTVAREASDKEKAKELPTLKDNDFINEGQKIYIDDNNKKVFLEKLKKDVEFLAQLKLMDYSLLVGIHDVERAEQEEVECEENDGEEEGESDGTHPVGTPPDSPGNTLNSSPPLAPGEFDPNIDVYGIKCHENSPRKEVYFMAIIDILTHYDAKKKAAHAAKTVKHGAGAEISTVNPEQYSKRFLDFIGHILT
#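 Quantitative HTS of the MLSMR library against PI5P4Kalpha with substrate. ATP added last at 5 microM final; room temperature, 60 minutes. Remaining ATP depleted, ADP converted and read as luminescence.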
# RECQ1 inh = qHTS Assay for Inhibitors of RecQ-Like Dna Helicase 1 (RECQ1) | RECQ1 DNA unwinding, red fluorescence kinetic read | Potency, µM (series often up to 57.3 µM), without a hit: at the top dose activity, negative = inhibition, actives largely listed as inhibitors | ATP-dependent DNA helicase Q1 (Homo sapiens), P46063 | 240,000 compounds, 0.54% hits | AID 2549, 2010;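 further: potency means the concentration at half of the fitted maximal effect; plate controls were vehicle for no effect and no enzyme for full effect; nearly all actives have a fitted effect of over 30% in size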
#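 RECQ1T1 50 nM; forked duplex (20 bp + 30-nt ss tails) 200 nM, ATP 2 mM final; pH 8.0, 2 mM MgCl2, 2.5 ug/ml poly(dI-dC); 15 min compound preincubation; discontinuous kinetic read over 2 h at RT.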
# FEN1 inh = qHTS Assay for the Inhibitors of Human Flap endonuclease 1 (FEN1). 390,000 compounds, 0.35% hits. Potency, µM (series often up to 114 µM), for the others: at the top dose activity change, negative = inhibition, usual class: inhibitors. Recombinant FEN1 flap cleavage, fluorescence, 15 min. AID 588795, 2011. P39748; further: potency means the concentration at half of the fitted maximal effect; nearly all actives have a fitted effect of over 65% in size
# Target sequence (P39748 whole entry, looked up): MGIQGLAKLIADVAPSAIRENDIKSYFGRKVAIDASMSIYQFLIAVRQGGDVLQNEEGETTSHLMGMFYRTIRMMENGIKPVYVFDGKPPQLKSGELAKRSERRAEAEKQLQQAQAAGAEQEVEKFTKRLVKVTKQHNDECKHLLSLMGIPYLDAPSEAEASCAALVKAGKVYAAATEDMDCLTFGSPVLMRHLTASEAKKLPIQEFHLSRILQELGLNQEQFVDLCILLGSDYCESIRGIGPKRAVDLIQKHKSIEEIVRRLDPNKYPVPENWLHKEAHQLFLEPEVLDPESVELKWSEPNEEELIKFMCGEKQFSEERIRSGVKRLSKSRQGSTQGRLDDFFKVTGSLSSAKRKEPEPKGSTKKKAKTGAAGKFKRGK
#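 Compounds are tested as a concentration series against 10 nM FEN1; after a 15 min room-temperature preincubation, 50 nM substrate starts cleavage, with plate reads at 0 and 15 min. Normalized responses are fitted by a Hill equation.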
# * marks the source's active call; other numbers are inactive results; i = inactive; ? = inconclusive; nt = not tested or not shown; ! = a repeat was not active; [ ] = another dose, or the depositor's remark. Shown are actives, neighbours in structure and some others; about 1.5% of the full set was active somewhere. Unless noted, the call rests on the fitted dose curve; in most records, active means well fitted curve in the direction sought with a large enough effect; inconclusive means small, poorly fitted or top-dose-only effect, or another doubt; inactive means no such curve, though single readings can be large; an effect the other way counts as inactive or inconclusive. Unless noted, on the % scale 0 is the no-effect control and ±100 the full control effect.
SMILES,APE1 inh,BLM helicase inh,WRN helicase inh,PI5P4K alpha inh,RECQ1 inh,FEN1 inh
CCC1(O)C(=O)OCc2c1cc1n(c2=O)Cc2cc3cc(O)ccc3nc2-1 (configuration not stated),nt,nt,-4.9%[11.6 µM],?,nt,?
C/C(=N\NC(=S)Nc1ccccc1)c1c(O)n(C)c(=O)n(C)c1=O,-2.1%,3.2%,-5.0%,-52.6*,8.7%,14.2%
CC(C)CCCC1(C)C=Cc2c(O)c3c(c(CCC(C)C)c2O1)OC12C(CC4CC1C(C)(C)OC2(CCC(C)C(=O)O)C4O)C3=O (configuration not stated),-6.4%,-9.5%,nt,nt,i,nt
CC(C)=CCCC1(C)C=Cc2c(O)c3c(c(CC=C(C)C)c2O1)OC12C(=CC4CC1C(C)(C)OC2(C/C=C(/C)C(=O)O)C4O)C3=O (configuration not stated),1.1%,22.4µM*,nt,nt,-11.3%,nt
O=C1NC(=O)N(c2ccc(Cl)cc2)C(=O)/C1=C/c1coc2ccc(O)cc2c1=O,?,-8.9%,?,-58.4*,?,-18.8%
CNC(=S)S,?,-3.3%,nt,nt,-0.5%,nt
O=C(O)c1cccc(Cl)c1,-0.9%,nt,nt,nt,1.1%,nt
O=C1NC(=O)N(Cc2ccc(F)cc2)C(=O)/C1=C\c1ccc(N2CCCC2)cc1,-3.1%,-27.1%,?,-58.9*,-27.8%,?
COc1cc(/C=C/C(=O)c2c(O)n(CCc3ccccc3)c(=O)[nH]c2=O)ccc1O,-5.4%,-3.6%,-24.4%,-64.7*,-16.6%,?
CC(=O)N1CCN(c2ccc(OCC3CO[C@@](Cn4ccnc4)(c4ccc(Cl)cc4Cl)O3)cc2)CC1 (some centres not stated),-2.1%,0.3%,nt,nt,i,nt
COc1cccc(N2C(=O)NC(=O)/C(=C/c3ccc4c(c3)Cc3ccccc3-4)C2=O)c1,1.0%,3.3%,44.7µM*,?,-0.7%,?
COc1ccc(/C=C2/C(=O)NC(=S)N(C3CC3)C2=O)cc1CN1C(=O)c2ccccc2C1=O,0.0%,-3.9%,14.1µM*,-88.3*,-16.9%,-11.7%
Cc1cnc2c(C(=O)O)c(Cl)ccc2c1,-3.8%,1.6%,nt,nt,-7.4%,nt
COc1cccc2c1C(=O)c1c(O)c3c(c(O)c1C2=O)C[C@@](O)(C(=O)CO)C[C@@H]3O[C@H]1C[C@H](N)[C@H](OC2CCCCO2)[C@H](C)O1 (some centres not stated),nt,?,nt,nt,nt,17.8µM*
O=C1C=Cc2ccccc2C1=O,?,-0.6%,nt,nt,28.2µM*,nt
O=C1OC2(c3cc(Br)c(O)cc3Oc3c2cc(Br)c(O)[c]3[Hg])c2ccccc21 (configuration not stated),12.6µM*,nt,nt,nt,nt,nt
O=C1NC(=O)N(CCc2ccc(F)cc2)C(=O)/C1=C/c1cccs1,-9.5%,-7.1%,31.6µM*,-73.6*,-1.9%,-19.1%
CC1=C2[C@@H]3OC(=O)[C@@H](C)[C@@H]3CC[C@]2(C)C=CC1=O,nt,3.8%[21.4 µM],nt,nt,-3.1%[25.9 µM],nt
Cc1ccc(/C=C2\C(=O)NC(=S)N(c3ccc(F)cc3)C2=O)o1,45.3%,-3.7%,?,-58.8*,nt,?
Cc1cc(/C=C2\C(=O)NC(=O)N(c3cccc(Br)c3)C2=O)c(C)n1C,0.3%,-8.0%,-12.3%,4.1,-15.7%,-6.0%
COc1ccccc1/C=C1\C(=O)NC(=S)N(c2ccccc2)C1=O,54.9%,-1.9%,-9.2%,-55.1*,nt,12.7%
O=C(O)c1cc[c]([Hg][Cl])cc1,17.0%,nt,-1.8%,-57.7*,-9.1%,25.1µM*
C/C=C(\C)C(=O)N[C@@H](c1ccccc1)[C@@H](O)C(=O)O[C@H]1C[C@@]2(O)[C@@H](OC(=O)c3ccccc3)C3[C@](C)(C(=O)[C@H](OC(C)=O)C(=C1C)C2(C)C)[C@@H](O)C[C@H]1OC[C@@]31OC(C)=O (some centres not stated),6.5%,-2.0%,1.8%,-2.6,-13.2%,-0.7%
Cc1cc(/C=C2\C(=O)NC(=O)N(Cc3ccccc3)C2=O)c(C)n1C1CC1,0.2%,-1.5%,-14.0%,-7.1,i,3.3%
C=CCCC#N,-2.0%,nt,nt,nt,-4.8%,nt
SMILES,APE1 inh,BLM helicase inh,WRN helicase inh,PI5P4K alpha inh,RECQ1 inh,FEN1 inh
COc1ccc(CN2CCN(C(=O)Cn3c(=O)oc4cc(Cl)ccc43)CC2)c(OC)c1OC,54.4%,-3.8%,-8.4%,-3.9,nt,7.4%
C/C(=N\NC(=O)c1ccccc1)c1c(O)n(Cc2ccccc2)c(=O)[nH]c1=O,-5.8%,6.6%,-8.9%,-68.1*,-6.0%,0.1%
C/C(CC(=O)Nc1cc(C)ccn1)=N\NC(=O)c1ccncc1,67.1%,1.9%,1.0%,6.4,nt,14.3%
N#C/C(=C\c1ccc(O)c(O)c1)C(N)=S,12.6µM*,?,nt,nt,5.62µM*!,nt
CC/C(=N\Nc1ccccc1)c1c(O)n(C)c(=O)n(C)c1=O,3.0%,0.8%,-8.4%,-4.8,-18.1%,-8.1%
Cc1ccc(/C=C2/C(=O)NC(=O)N(CCc3ccc(F)cc3)C2=O)o1,6.1%,-1.6%,50.1µM*,-67.4*,-11.9%,5.3%
CCC(=O)CCCCC[C@@H]1NC(=O)[C@H]2CCCCN2C(=O)[C@H]([C@@H](C)CC)NC(=O)[C@H](Cc2cn(OC)c3ccccc23)NC1=O,-3.3%,-8.5%,nt,nt,-17.7%,nt
O=C1NC(=O)N(c2ccccc2)C(=O)/C1=C\c1ccccc1[N+](=O)[O-],-5.9%,-1.0%,?,?,-2.3%,2.6%
Cc1cccc2c3c(ccc12)C1=C(C(=O)C3=O)[C@@H](C)CO1,-3.2%,-9.5%,nt,nt,13.6%,nt
CC(C)=CCCC1(C)C=Cc2c(O)c3c(c(CC=C(C)C)c2O1)OC12C(=CC4CC1C(C)(C)OC2(C/C=C(/C)C(=O)O)C4=O)C3=O (configuration not stated),1.2%,28.2µM*,nt,nt,i,nt
O=C1NC(=O)C(=Cc2ccc(Oc3ccc([N+](=O)[O-])cc3)cc2)C(=O)N1,6.4%,-1.9%,25.1µM*,-57.6*,6.0%,-9.6%
CN(C)c1ccc(N(C)C)cc1,?,nt,nt,nt,-12.0%,nt
Cc1ccc(NS(=O)(=O)c2ccc(Cl)c(N=Nc3c(O)[nH]c(=O)[nH]c3=O)c2)cc1Cl,11.4%,nt,-10.8%[11.6 µM],?,nt,44.7µM*
NC(N)=Nc1ccc2[nH]c3c(c2c1)C[C@@]1(O)[C@H]2Cc4ccc(O)c5c4[C@@]1(CCN2CC1CC1)[C@H]3O5,19.7%,nt,?,?,-3.4%,50.1µM*
